Data taken from PubChem BioAssay AID1159580 (chemical genetic matrix, 2015).
In all, about 5,500 compounds went through this assay and about 2,000 (36%) were called active. Another 18% or so got no clear call; they are omitted. Cut-off read from the data, not from the text of the source: active = normalized growth mostly below about 0.91 (no sharp cut-off); inconclusive = no clear call, values can overlap the other calls; inactive = mostly above about 0.92. Some of the results follow.

Test: chemical genetic growth profiling, strain panel (AID 1159580);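 note: tested at 20 µM; growth read once vehicle control cultures reached saturation at 30 °C; 1 = growth at the plate median or of vehicle wells; lower values mean less growth of the strain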
Conditions: growth OD

Measured: normalized growth

COc1cnc(NS(=O)(=O)c2ccc(N)cc2)nc1
inactive: S. cerevisiae deletion strains, locus YJR075W, strain HOC1, hits give low values 0.978 | S. cerevisiae deletion strains, locus YKL009W, strain mrt4, hits give low values 0.994 | S. cerevisiae deletion strains, locus YKL068W, hits give low values 0.983 | S. cerevisiae deletion strains, locus YKL085W, strain MDH1 (second series), hits give low values 0.971 | S. cerevisiae deletion strains, locus YKL085W, strain MDH1, hits give low values 0.971 | S. cerevisiae deletion strains, locus YKL160W, strain elf1, hits give low values 0.999 | S. cerevisiae deletion strains, locus YKL190W, strain CNB1, hits give low values 0.979 | S. cerevisiae deletion strains, locus YKR001C, strain vps1, hits give low values 0.964 | S. cerevisiae deletion strains, locus YKR026C, strain gcn3, hits give low values 1 | S. cerevisiae deletion strains, locus YKR091W, strain srl3, hits give low values 0.998 | S. cerevisiae deletion strains, locus YLL001W, strain dnm1, hits give low values 0.966 | S. cerevisiae deletion strains, locus YLL026W, hits give low values 1 | S. cerevisiae deletion strains, locus YLL041C, strain sdh2, hits give low values 0.997 | S. cerevisiae deletion strains, locus YLR027C, strain aat2, hits give low values 1.01 | S. cerevisiae deletion strains, locus YLR039C, strain RIC1, hits give low values 0.969 | S. cerevisiae deletion strains, locus YLR058C, strain SHM2, hits give low values 0.976 | S. cerevisiae deletion strains, locus YLR102C, strain apc9, hits give low values 0.973 | S. cerevisiae deletion strains, locus YLR113W, strain HOG1, hits give low values 0.989 | S. cerevisiae deletion strains, locus YLR221C, strain rsa3, hits give low values 0.988 | S. cerevisiae deletion strains, locus YLR258W, strain gsy2, hits give low values 0.99 | S. cerevisiae deletion strains, locus YLR262C, strain YPT6 (second series), hits give low values 1.02 | S. cerevisiae deletion strains, locus YLR262C, strain YPT6, hits give low values 0.96 | S. cerevisiae deletion strains, locus YLR268W, strain sec22, hits give low values 0.888 | S. cerevisiae deletion strains, locus YLR320W, strain mms22, hits give low values 0.965 | S. cerevisiae deletion strains, locus YLR330W, strain CHS5, hits give low values 0.994 | S. cerevisiae deletion strains, locus YLR342W, strain FKS1 (second series), hits give low values 1.03 | S. cerevisiae deletion strains, locus YLR342W, strain FKS1, hits give low values 1.01 | S. cerevisiae deletion strains, locus YLR357W, strain rsc2, hits give low values 0.945 | S. cerevisiae deletion strains, locus YLR370C, strain arc18, hits give low values 1 | S. cerevisiae deletion strains, locus YLR371W, strain rom2, hits give low values 0.97 | S. cerevisiae deletion strains, locus YLR384C, strain iki3, hits give low values 1 | S. cerevisiae deletion strains, locus YLR418C, strain cdc73, hits give low values 0.99 | S. cerevisiae deletion strains, locus YML016C, strain PPZ1, hits give low values 0.993 | S. cerevisiae deletion strains, locus YML032C, strain rad52, hits give low values 0.97 | S. cerevisiae deletion strains, locus YML120C, strain ndi1, hits give low values 1.02 | S. cerevisiae deletion strains, locus YML124C, strain tub3, hits give low values 0.979 | S. cerevisiae deletion strains, locus YMR058W, strain fet3, hits give low values 1 | S. cerevisiae deletion strains, locus YMR078C, strain ctf18, hits give low values 0.976 | S. cerevisiae deletion strains, locus YMR125W, strain sto1, hits give low values 0.991 | S. cerevisiae deletion strains, locus YMR129W, hits give low values 0.985 | S. cerevisiae deletion strains, locus YMR205C, strain PFK2, hits give low values 0.998 | S. cerevisiae deletion strains, locus YMR223W, strain ubp8, hits give low values 0.979 | S. cerevisiae deletion strains, locus YMR231W, strain pep5, hits give low values 0.998 | S. cerevisiae deletion strains, locus YMR307W, strain GAS1, hits give low values 1.03 | S. cerevisiae deletion strains, locus YNL067W, strain RPL9B, hits give low values 0.982 | S. cerevisiae deletion strains, locus YNL071W, strain lat1, hits give low values 1.01 | S. cerevisiae deletion strains, locus YNL183C, strain NPR1, hits give low values 0.933 | S. cerevisiae deletion strains, locus YNL209W, strain ssb2, hits give low values 0.997 | S. cerevisiae deletion strains, locus YNL233W, strain BNI4, hits give low values 1 | S. cerevisiae deletion strains, locus YNL248C, strain rpa49, hits give low values 0.982 | S. cerevisiae deletion strains, locus YNL250W, strain rad50, hits give low values 0.982 | S. cerevisiae deletion strains, locus YNL271C, strain bni1, hits give low values 0.979 | S. cerevisiae deletion strains, locus YNL298W, strain CLA4, hits give low values 0.965 | S. cerevisiae deletion strains, locus YNL307C, strain MCK1, hits give low values 0.981 | S. cerevisiae deletion strains, locus YNL322C, strain KRE1 (second series), hits give low values 0.986 | S. cerevisiae deletion strains, locus YNR049C, strain mso1, hits give low values 1 | S. cerevisiae deletion strains, locus YNR052C, strain pop2, hits give low values 0.977 | S. cerevisiae deletion strains, locus YOL006C, strain TOP1, hits give low values 0.945 | S. cerevisiae deletion strains, locus YOL012C, strain htz1 0.813 | S. cerevisiae deletion strains, locus YOL147C, strain pex11, hits give low values 0.985 | S. cerevisiae deletion strains, locus YOR001W, strain rrp6, hits give low values 0.99 | S. cerevisiae deletion strains, locus YOR061W, strain CKA2, hits give low values 0.962 | S. cerevisiae deletion strains, locus YOR069W, strain VPS5, hits give low values 0.993 | S. cerevisiae deletion strains, locus YOR070C, strain gyp1, hits give low values 1.01 | S. cerevisiae deletion strains, locus YOR080W, strain dia2, hits give low values 0.98 | S. cerevisiae deletion strains, locus YOR083W, strain WHI5, hits give low values 0.943 | S. cerevisiae deletion strains, locus YOR106W, strain vam3, hits give low values 0.986 | S. cerevisiae deletion strains, locus YOR136W, strain idh2, hits give low values 0.987 | S. cerevisiae deletion strains, locus YOR144C, strain elg1, hits give low values 0.976 | S. cerevisiae deletion strains, locus YOR184W, strain ser1, hits give low values 0.985 | S. cerevisiae deletion strains, locus YOR231W, strain MKK1, hits give low values 0.99 | S. cerevisiae deletion strains, locus YOR265W, strain rbl2, hits give low values 1.02 | S. cerevisiae deletion strains, locus YOR270C, strain vph1, hits give low values 1.04 | S. cerevisiae deletion strains, locus YOR290C, strain snf2, hits give low values 0.984 | S. cerevisiae deletion strains, locus YOR316C, strain cot1, hits give low values 0.958 | S. cerevisiae deletion strains, locus YPL051W, strain arl3, hits give low values 0.999 | S. cerevisiae deletion strains, locus YPL055C, strain LGE1, hits give low values 0.949 | S. cerevisiae deletion strains, locus YPL078C, strain atp4, hits give low values 0.991 | S. cerevisiae deletion strains, locus YPL106C, strain sse1, hits give low values 0.952 | S. cerevisiae deletion strains, locus YPL240C, strain hsp82, hits give low values 1 | S. cerevisiae deletion strains, locus YPL256C, strain CLN2, hits give low values 0.99 | S. cerevisiae deletion strains, locus YPR119W, strain clb2, hits give low values 0.985 | S. cerevisiae deletion strains, locus YPR141C, strain kar3, hits give low values 0.96 | S. cerevisiae deletion strains, locus YPR163C, strain tif3, hits give low values 0.991 | S. cerevisiae deletion strains, locus YPR167C, strain met16, hits give low values 0.983 | S. cerevisiae deletion strains, strain wtn01, hits give low values 0.989 | S. cerevisiae strains, strain wild type, hits give low values 0.983
